Data on 40 compounds can be found in PubChem BioAssay (Tox21).

Results filed as inconclusive are left out. Entries that show only a call come without a potency. Values without a mark were called inactive. Calls of active or inactive are those of the source. Calls follow the shape of the full dose curve.

The assay can be described thus: qHTS assay for small molecule disruptors of the mitochondrial membrane potential - cell viability (AID 720634).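 Also: human HepG2 liver cancer cells; nearly all actives have a fitted effect of over 20% in size.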 The note with it: HepG2 viability, ATP luminescence (CellTiter-Glo), 1 h; series mostly up to 83.2 µM. The source says: U.S. Tox21 Program National Center for Advancing Translational Sciences [NCATS] NIH Chemical Genomics Center [NCGC] U.S. Environmental Protection Agency [EPA] National Institutes of Environmental Health Sciences [NIEHS] National Toxicology Program [NTP] U.S. Food and Drug Administration [FDA] Tox21 Assay Overview: Mitochondrial membrane potential (MMP), one of the parameters for mitochondrial function, is generated by mitochondrial electron transport chain that creates an electrochemical gradient by a series of redox reactions. This gradient drives the synthesis of ATP, a crucial molecule for various cellular processes. Measuring MMP in living cells is commonly used to assess the effect of chemicals on mitochondrial function; decreases in MMP can be detected using lipophilic cationic fluorescent dyes. […] The dye accumulates in the mitochondria of healthy cells as aggregates, with red fluorescence. The mitochondrial potential decreases and the dye could not accumulate in the mitochondria and remains in the cytoplasm in monomers, with green fluorescence. In addition to the mitochondrial potential assay, these cells were also used to test the cytotoxicity by determining the cell viability in the culture based on the quantitation of ATP present. The cytotoxicity was measured in the same assay well of MMP assay.
Tox21 Assay Protocol Summary: 2,000 HepG2 cells in 5 uL/well were dispensed into black, clear-bottom 1536-well plates using a Multidrop Combi (Thermo Scientific) dispenser. The assay plates were incubated for an overnight at 37 C to allow cells to attach to the wells, followed by the transfer of 23 nL compound or DMSO vehicle by a pin tool (Kalypsys). The plates were incubated for 1 hr at 37 C and 5% CO2, followed by the addition of 5 uL of 2X m-MPI dye into each well using Flying Reagent Dispenser (Aurora Discovery) and then CellTiter-Glo reagent was added at 4 uL/well and incubated 30 min at room temperature. Then luminescence intensity was quantified on a ViewLux CCD-based plate reader.
As for `COC=O`, the activity change, negative = cytotoxicity was 7.15% [at 8.08 µM].

On to `CC(CN=Cc1ccccc1O)N=Cc1ccccc1O` (stereo not given), for which the Potency result is “inactive”.

For the compound `Cc1cc(C)n(CO)n1`, the Potency entry is “inactive”.

Consider `Nc1nc(Cl)nc2c1ncn2[C@H]1C[C@H](O)[C@@H](CO)O1`, for which the Potency result is “inactive”.

For the compound `CC(Cc1ccccc1)(NC(=O)CN)c1ccccc1` (stereo not given), the Potency result was “inactive”.

Turning to `CC(=O)c1ccc(Cl)c(Cl)c1Cl`, the Potency entry was “inactive”.

With `CCCCOC(=O)CC#N`, the Potency result is “inactive”.

With `O=C(O)CCc1nc2ccccc2[nH]1`, the Potency entry is “inactive”.

As for `Clc1ccccc1-c1nc(-c2ccncc2)no1`, the Potency entry was “inactive”.

For `O=C(O)c1cc(C(=O)O)c(C(=O)O)cc1C(=O)O`, the Potency result was “inactive”.

In the case of `CC/C=C\CCO`, the Potency entry is “inactive”.

For the compound `CC1(C)CC(=O)CC(C)(C)N1`, the Potency result is “inactive”.

As to `O=C(O)c1cccnc1Nc1cccc(C(F)(F)F)c1`, the Potency entry was “inactive”.

`CCCCCO`: the Potency entry was “inactive”.

With `Oc1ccc(CCNCCCCCCNCCc2ccccc2)cc1O`, the Potency entry was “inactive”.

As for `CC(C)(C)c1ccc(CCC=O)cc1`, the Potency result was “inactive”.

As for `CCC(C)CCCC(C)(C)O` (stereo not given), the Potency entry is “inactive”.

Take `CCC1=C(C)CN(C(=O)NCCc2ccc(S(=O)(=O)NC(=O)NC3CCC(C)CC3)cc2)C1=O` (stereo not given): the Potency entry is “inactive”.

Consider `CCc1cnc(C(=O)O)c(C(=O)O)c1`, for which the Potency result is “inactive”.

As for `CCCC(=O)OCc1ccccc1`, the Potency result was “inactive”.

With `Cc1nc2sccn2c(=O)c1CCN1CCC(=C(c2ccc(F)cc2)c2ccc(F)cc2)CC1`, the Potency entry is “inactive”.

For `C=CC(=O)NC(C)(C)C`, the Potency entry is “inactive”.

Consider `O=C(O)c1c2ccccc2cc2ccccc12`, for which the Potency entry is “inactive”.

Take `Cc1c(Nc2ncccc2C(=O)O)cccc1C(F)(F)F`: the Potency result was “inactive”.

In the case of `C[C@H]1C[C@H]2[C@@H]3CCC4=CC(=O)C=C[C@]4(C)[C@@]3(F)[C@@H](O)C[C@]2(C)[C@@]1(O)C(=O)COP(=O)(O)O`, the Potency entry is “inactive”.

Take `O=C(O)c1cccc(C(=O)O)c1C(=O)O`: the Potency entry is “inactive”.

For the compound `CC(=O)Nc1cccc(N)c1`, the Potency entry was “inactive”.

Regarding `C=CC(=O)OCCCCCCCCCC`, the Potency result was “inactive”.

Consider `CC(=O)Oc1cccc2c1C(=O)c1c(OC(C)=O)cc(C(=O)O)cc1C2=O`, for which the Potency result is “inactive”.

For `Nc1ccc(F)cc1F`, the Potency entry was “inactive”.

In the case of `CO[C@@H]1COCC[C@@H]1N[C@@H]1CC[C@@](C(=O)N2CCc3ncc(C(F)(F)F)cc3C2)(C(C)C)C1`, the Potency result is “inactive”.

Consider `CC(=O)S[C@H](C(=O)N[C@H]1Cc2ccccc2[C@H]2CCC[C@@H](C(=O)O)N2C1=O)C(C)C`, for which the Potency result was “inactive”.

In the case of `CCCCCCCCCCCCN1CCOCC1`, the Potency entry was “inactive”.

Consider `CCOc1ccc2c(c1)C(C)CC(C)(C)N2` (stereo not given), for which the Potency entry was “inactive”.

For `Nc1ncnc2c1ncn2[C@@H]1O[C@H](CO)[C@@H](O)[C@H]1O`, the Potency entry is “inactive”.

As for `O=[N+]([O-])c1ccccc1CCO`, the Potency result is “inactive”.

With `Cc1c(N=C=O)cccc1N=C=O`, the Potency result is “inactive”.

For `CCOc1ccccc1O`, the Potency result is “inactive”.

Take `CCCCCCCCS`: the Potency result was “inactive”.

As to `O=C(Cl)c1ccc(F)c(Cl)c1`, the Potency entry is “inactive”.
